# From PubChem BioAssay
# APOBEC3A inh: blocks human APOBEC3A ssDNA deamination. actives 0.41% (n = 330,000). P31941. inhibition, % at 20 µM. recombinant A3A, FAM/TAMRA ssDNA deamination fluorescence;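 active means at least 40% inhibition at 20 µM here, with at most 30% in a related deaminase screen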;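 further: plate controls were A3A with DMSO for no effect and wells lacking A3A enzyme for full effect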
# Target sequence (P31941 whole entry, looked up): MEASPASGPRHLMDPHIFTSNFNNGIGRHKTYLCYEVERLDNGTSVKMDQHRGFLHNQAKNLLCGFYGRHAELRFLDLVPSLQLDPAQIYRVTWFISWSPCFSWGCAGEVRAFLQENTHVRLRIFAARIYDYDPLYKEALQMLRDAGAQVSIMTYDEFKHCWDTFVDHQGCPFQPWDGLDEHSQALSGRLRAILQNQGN
# A3G deaminase: blocks human APOBEC3G single-stranded DNA deamination | Q9HC16 | recombinant A3G, ssDNA deamination FAM/TAMRA fluorescence | inhibition, % at 20 µM | actives 0.28% (n = 330,000) | AID 493012;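 active means inhibition of at least 40% at 20 µM, with no more than 30% in the related APOBEC3A deaminase screen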;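 further: plate controls were DMSO wells with A3G for no effect and wells lacking A3G enzyme for full effect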
# Target sequence (Q9HC16 whole entry, looked up): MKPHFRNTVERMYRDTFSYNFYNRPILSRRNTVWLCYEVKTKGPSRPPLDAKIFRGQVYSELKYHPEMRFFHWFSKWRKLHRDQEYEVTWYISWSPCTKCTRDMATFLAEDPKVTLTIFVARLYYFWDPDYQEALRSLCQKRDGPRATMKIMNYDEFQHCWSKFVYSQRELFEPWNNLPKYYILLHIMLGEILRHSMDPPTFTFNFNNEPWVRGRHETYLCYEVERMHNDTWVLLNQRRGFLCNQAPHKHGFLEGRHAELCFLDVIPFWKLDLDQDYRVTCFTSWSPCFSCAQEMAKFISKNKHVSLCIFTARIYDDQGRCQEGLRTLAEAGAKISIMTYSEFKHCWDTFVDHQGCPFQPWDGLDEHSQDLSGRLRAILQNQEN
# ADAM10 inh: ADAM10 inhibition, QFRET primary screen; O14672; recombinant ADAM10, EDANS/DABCYL FRET peptide cleavage, 3 h; inhibition, % at 7 µM; actives 0.62% (n = 370,000); AID 720582;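 active means inhibition above a per-campaign cutoff equal to the mean of compounds falling between control-based bounds plus 3 SD, cut at about 20% in these data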;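 further: 0% = DMSO wells while the 100% control is not disclosed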
# ADAM17 inh: ADAM17 inhibition, QFRET primary screen | P78536 | recombinant ADAM17, EDANS/DABCYL FRET peptide cleavage | inhibition, % at 6.95 µM | actives 0.83% (n = 370,000) | AID 720648;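 active means inhibition above the mean of compounds lying between control limits plus 3 SD, set per campaign, cut at about 8.5% in these data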;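 further: 0% = DMSO-only wells as the low control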
# NRP1-CendR mod: alters CendR peptide binding to human NRP-1; inhibition, % at 25 µM; O14786; FAM-RPARPAR peptide binding to NRP-1, fluorescence polarization; actives 0.85% (n = 360,000);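 active means inhibition or corrected inhibition above about 18%, plus a signal ratio from 0.5 to 1.5, limit read from the data, passing the limit was not always enough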
# APOBEC3G confirm: confirmation of human APOBEC3G DNA deaminase inhibitors; shares compounds with A3G deaminase; recombinant A3G ssDNA deaminase, UDG/FAM-TAMRA fluorescence; inhibition, % at 20 µM; actives 72% (n = 890); AID 493152;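 active means inhibition reaching a set limit in any replicate at 20 µM, the limit being 80% of the first screen's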
# UDG ctr A3G: inhibits E. coli UDG, flagging false APOBEC3G inhibitors; shares compounds with A3G deaminase; UDG counterscreen, FAM/TAMRA oligo fluorescence; inhibition, % at 20 µM; 710 tested, under 10 active; AID 504715;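 active means compounds giving 40% or more inhibition at 20 µM in any one of the three replicates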;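 further: plate controls were DMSO wells with UDG and oligo for no effect and DMSO wells lacking both for full effect; inhibitors lower the FAM signal released by uracil excision and alkaline cleavage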
# An asterisk follows results filed as active; i = inactive; . = no result given. Hits are enriched below; roughly 2.4% of the tested compounds scored in any of these assays.
SMILES,APOBEC3A inh,A3G deaminase,ADAM10 inh,ADAM17 inh,NRP1-CendR mod,APOBEC3G confirm,UDG ctr A3G
COc1ccc(-c2noc(C3CCCN(C(=O)N[C@@H]4C[C@H]4c4ccccc4)C3)n2)cc1 (stereo not given in full),.,.,6,0,.,.,.
Nc1nc(-c2cc3c(cc2Cl)OCCO3)cs1,-1,52*,-2,2,-23,-9,-3
Cc1ccc(C(=O)Nc2sc(C)c(C)c2C(=O)c2ccccc2)cc1,3,40*,3,-2,2,29*,-3
CCOC(=O)C1=C(C)NC(C)=C(C(=O)OCC)C1c1ccc(OC)cc1,-6,-7,-159,-36,3,.,.
Cc1ccc(Nc2nc(N)nc(CN3CCN(c4ccccc4)CC3)n2)cc1Cl,-2,-2,9,5,-12,.,.
CCOC(=O)c1cc(C#N)c(SCC(=O)c2cc(C#N)c(SC)nc2C)[nH]c1=O,2,43*,-47,-20,-33,17*,-4
CC(=O)CC[C@H]1CC[C@]2(CCCN(C(=O)C3CCCCC3)C2)O1,.,.,5,2,.,.,.
O=C(Nc1ccccc1Oc1ccccc1)c1cccc([N+](=O)[O-])c1,-2,-10,10,5,-24,.,.
C[C@@H]1CN(c2ccc(N3CCNC[C@@H]3C)cc2C#N)CCN1Cc1ccccc1,.,.,-51,-18,.,.,.
CS(=O)(=O)c1ccc(N)c(SSc2cc(S(C)(=O)=O)ccc2N)c1,4,87*,5,1,-2,95*,.
CCOC(=O)c1c2c3c(cccc3n(C)c1=O)C(=O)c1ccccc1-2,-1,55*,-9,-2,25,-1,-3
CCOc1cccc(N)c1,-5,-13,.,.,-11,.,.
CCCC1CCC2(CC1)CCC2OC(=O)Nc1ccc2c(c1)OCO2 (stereo not given),.,.,2,1,.,.,.
S=c1[nH]c2ccc(Cl)cc2[nH]1,-1,41*,2,-1,11,81*,-3
CC(c1ccccc1)n1cc(C(=O)NCCCN2CCCC2)nn1 (stereo not given),.,.,-1,0,.,.,.
COc1ccc([C@H](C#Cc2ccccc2)CC(=O)O)cc1OC1CCCC1,.,.,-4,2,.,.,.
O=C(C1CCN(c2ncnc3c2nc2n3CCCCC2)CC1)N1CCN(c2ccccc2F)CC1,4,46*,3,6,0,1,.
CC(NC(=O)c1cc2ccc(C(F)(F)F)cc2nc1N)c1cccc2ccccc12 (stereo not given),.,.,-13,-1,.,.,.
O=C(Nc1ccc(N2C(=O)[C@@H]3[C@H](C2=O)[C@@H]2C=C[C@H]3C2)c(Cl)c1)c1ccccn1,.,.,4,-1,.,.,.
Cc1cc(-c2ccco2)c(C#N)c2nc3ccccc3n12,20,53*,-128,-40,-99,47*,.
CCCCN(C(=O)c1c(CC)noc1C)c1c(N)n(CC(C)C)c(=O)[nH]c1=O,-3,-4,-10,-5,-6,.,.
COc1ccc(-c2nnc(SCC(=O)NN=C(C)c3cccc4ccccc34)n2-c2ccc(C)cc2)cc1,.,.,0,-1,.,.,.
CCC[N+]1(CC#CC(O)(c2ccccc2)C2CCCCC2)CCCCC1 (stereo not given),-5,-8,1,-3,-14,.,.
COc1cccc2c1C(=O)c1ccc3ccccc3c1C2=O,-10,65*,.,.,-1,22*,-3
O=C(Cc1cccs1)NC1CCCCN(Cc2ccc(Cl)cc2)C1=O (stereo not given),.,.,0,-4,.,.,.
SMILES,APOBEC3A inh,A3G deaminase,ADAM10 inh,ADAM17 inh,NRP1-CendR mod,APOBEC3G confirm,UDG ctr A3G
CC(C)C(=O)NC(c1cccs1)c1cc([N+](=O)[O-])c2cccnc2c1O (stereo not given),2,54*,.,.,2,13*,-1
O=C(O)c1ccc2c3c(ncnc13)-c1ccccc1C2=O,1,61*,.,.,.,41*,2
CN1C2=N[C@@H](c3ccc4c(c3)OCO4)CC(=O)N2/C(=C\c2ccccc2)[C@@H]1c1ccccc1,.,.,4,-1,.,.,.
COc1ccc(NC(=O)c2ccccc2)cc1NS(=O)(=O)c1ccc(F)cc1,0,2,-2,0,-15,.,.
O=C(C(=O)N1CCN(S(=O)(=O)c2ccc(Cl)cc2)CC1)c1cccc(C(F)(F)F)c1,.,.,0,-3,.,.,.
CCN(Cc1ccccc1)C(=O)c1cccc(OC2CCN(C(=O)C3CC3)CC2)c1,4,11,-6,0,10,.,.
Cc1ccccc1NC(=O)O[C@H]1CC[C@@]23CCCN2C(=O)CCC[C@H]3[C@H]1C,.,.,-6,-7,.,.,.
Cc1ccc(NC(=O)c2ccc(Cl)c(N3C(=O)C=CC3=O)c2)cc1,-5,46*,-7,-4,-8,53*,-7
CCC(=O)n1nc(-c2ccc(Cl)cc2)nc1N,-1,46*,-7,0,9,-9,-4
Cc1ccsc1/C=N/n1c(-c2ccccn2)n[nH]c1=S,1,60*,3,1,4,63*,1
Cc1cc(C)cc(C(=O)OCCCN(C)C2CN(Cc3cn(Cc4ccccc4C(F)(F)F)nn3)S(=O)(=O)C2)c1 (stereo not given),.,.,10,2,.,.,.
CCOC(=O)c1sc(=S)n(C)c1NC(=O)c1cccc(Br)c1,-1,47*,1,-3,-4,1,-3
Cc1sc(NC(=O)c2ccccc2)c(C(=O)c2ccccc2)c1C,2,50*,6,1,-3,37*,-3
Nc1ccn([C@@H]2O[C@H](C(=O)N3CCN(CCO)CC3)[C@@H](O)[C@H]2O)c(=O)n1,.,.,1,-2,.,.,.
CCC(Oc1ccccc1)C(=O)Nc1ccc(C)c(S(=O)(=O)N2CCOCC2)c1 (stereo not given),2,81*,-2,-3,-2,-1,.
Cc1ccc(-n2c(N)c(C(=O)N3CCN(C)CC3)sc2=S)cc1,-1,46*,-6,3,-4,74*,-3
CCCCn1c(-c2nn(C)c(C)c2Cl)n[nH]c1=S,-4,40*,-8,-1,6,78*,-5
COc1cc(N2C(=O)C=CC2=O)c(OC)cc1Cl,-2,43*,-2,-1,-12,54*,-1
CCOC(=O)c1cccc(NC(=O)CN(C)S(=O)(=O)c2ccc(Br)s2)c1,.,.,3,0,.,.,.
CCN(CC)CCNC(=O)CCCCn1c(=S)[nH]c2c([nH]c3ccc(OC)cc32)c1=O,-3,69*,-56,-22,.,84*,8
COc1ccc(NC(=O)/C(C#N)=C/c2ccc(-c3ccccc3C(=O)O)o2)cc1,-5,-11,1,4,-5,.,.
COc1ccc(S(=O)(=O)n2nc(OC(=O)c3cccs3)cc2N)cc1,6,54*,-5,0,0,5,.
O=C1C=CC(=O)C(C2=C3C(=O)N(CCc4ccccc4)CC(=O)N3CCC2)=C1,3,90*,4,3,.,93*,3
Cc1nc2ccc(S(=O)(=O)NCC(=O)NCc3cccs3)cc2s1,.,.,-13,-4,.,.,.
COC(=O)C1=C(C)N(Cc2ccc(Br)cc2)C(=S)NC1c1cccc(OC)c1 (stereo not given),.,.,5,1,.,.,.
